Screening data: PubChem BioAssay, Johns Hopkins Ion Channel Center
Shown are actives, neighbours in structure and some others; about 1.6% of the full set was active somewhere.
KCNQ2 inh = blocks the rat KCNQ2 potassium channel | 310,000 compounds, 1.1% hits | B-score at 10 µM | O88943 | CHO-K1 KCNQ2, FluxOR thallium flux, 20 min; stronger effect = lower value;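 active means fluorescence ratio B-score at most minus 3 library SDs, with starting brightness B-score within 2 library SDs, cut at about -5.5 in these data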
Target sequence (O88943 whole entry, looked up): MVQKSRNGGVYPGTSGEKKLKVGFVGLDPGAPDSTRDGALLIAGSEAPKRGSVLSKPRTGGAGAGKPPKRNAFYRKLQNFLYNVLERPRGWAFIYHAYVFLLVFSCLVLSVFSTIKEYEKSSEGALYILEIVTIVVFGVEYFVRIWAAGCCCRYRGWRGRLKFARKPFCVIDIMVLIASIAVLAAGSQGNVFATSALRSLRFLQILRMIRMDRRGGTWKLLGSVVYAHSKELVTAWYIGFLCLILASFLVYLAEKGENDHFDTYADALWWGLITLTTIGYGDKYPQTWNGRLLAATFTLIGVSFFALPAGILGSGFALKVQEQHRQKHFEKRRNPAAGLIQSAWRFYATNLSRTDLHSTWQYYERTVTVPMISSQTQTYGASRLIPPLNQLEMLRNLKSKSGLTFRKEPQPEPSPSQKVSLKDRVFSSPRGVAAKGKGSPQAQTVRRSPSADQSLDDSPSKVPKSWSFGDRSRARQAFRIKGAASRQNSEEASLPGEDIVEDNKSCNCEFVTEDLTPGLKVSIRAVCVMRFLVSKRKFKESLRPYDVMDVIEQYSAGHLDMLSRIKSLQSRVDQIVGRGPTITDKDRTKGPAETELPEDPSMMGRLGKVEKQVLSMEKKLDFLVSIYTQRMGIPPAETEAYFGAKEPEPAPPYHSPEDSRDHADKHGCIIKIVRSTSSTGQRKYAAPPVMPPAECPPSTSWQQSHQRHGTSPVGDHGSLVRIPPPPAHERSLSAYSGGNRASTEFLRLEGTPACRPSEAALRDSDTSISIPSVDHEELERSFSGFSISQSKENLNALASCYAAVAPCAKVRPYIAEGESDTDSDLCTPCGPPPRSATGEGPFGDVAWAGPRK
KCNQ2 pot = KCNQ2 (rat) channel potentiation; CHO-K1 KCNQ2, FluxOR thallium flux fluorescence; stronger effect = higher value; B-score at 10 µM; 310,000 compounds, 0.54% hits; AID 2239;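 active means fluorescence ratio B-score at least 3 SD of library B-scores, with initial fluorescence B-score within 3 of them, cut at about 5.3 in these data; same plate scores as AID 2156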;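 further: B-score of peak minus minimum over baseline fluorescence ratio after K+ and Tl+ stimulus; positive B-score means potentiation of KCNQ2 with more thallium influx and brighter signal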
An asterisk follows results filed as active; i = inactive; . = not tested or not shown.

SMILES	KCNQ2 inh	KCNQ2 pot
O=C1NC2=C(C(=O)CCC2)C(c2cccc([N+](=O)[O-])c2)N1 (stereo not given)	i	0.03
Cc1ccc(C)c(N2CCN(c3ncccc3[N+](=O)[O-])CC2)c1	-6.57*	-6.57
CCCn1nc([N+](=O)[O-])c(C(C#N)c2nc3ccccc3o2)c(Cl)c1=O (stereo not given)	i	.
Cc1ccc(-c2nnc(SCc3ccc(C#N)cc3)n2Cc2ccco2)cc1	i	.
Cc1cc(C)n(CC(=O)N/N=C/c2cc([N+](=O)[O-])ccc2O)n1	i	1.29
CCN1CCN(CCNC(=O)c2ccc(CS(=O)c3ccc(Cl)cc3)o2)CC1 (stereo not given)	i	1.16
Cc1cc(NS(=O)(=O)c2ccc(Nc3nc(-c4sc(NC(=O)c5ccccc5)nc4C)cs3)cc2)no1	-13.2*	-13.2
CCc1ccc(-c2nc(CN3CCCC(C(=O)O)C3)c(C)o2)cc1 (stereo not given)	i	.
CC(C)(CNC(=O)c1ccccc1F)CNC(=O)c1ccccc1F	i	1.11
Cn1c(CSc2ncccn2)nnc1SCC(=O)N1CCCC1	-6.3*	-6.3
O=C(O)CCn1c(SCc2ccccc2)nc2ccccc21	i	0.07
CCCCCCCCC1CC(C(=O)Nc2ccccc2)C(=O)O1 (stereo not given)	i	1.7
Cc1c(N2C(=O)/C(=C/c3ccccc3)SC2=S)c(=O)n(-c2ccccc2)n1C	i	1.43
COC(=O)CN(c1ccccc1)S(=O)(=O)c1ccc(F)cc1	i	0.02
Cc1sc2nc(CSc3ccccc3)nc(N3CCOCC3)c2c1C	-5.89*	-5.89
O=C(COC(=O)c1cccc(S(=O)(=O)N2CCCC2)c1)Nc1ccccc1	i	1.61
COc1cc(C=C(c2nc3ccccc3s2)c2nc3ccccc3s2)ccc1O	-5.97*	-5.97
Oc1ccc(/C=N/NC(=S)N2CCOCC2)cc1	i	.
CC(C)CNC(=S)NC(=O)c1ccc([N+](=O)[O-])cc1	i	1.81
O=C(c1cc(-c2cccc(Cl)c2)nc2ccccc12)N1CCCC1	-8.08*	-8.08
CCOC(=O)C1(CCc2ccccc2)CCN(Cc2cccc3nccnc23)CC1	-5.88*	-5.88
CC(=O)N/C(=C\c1ccccc1)C(=O)OC/C=C/c1ccccc1	i	.
CCS(=O)(=O)c1ncc(Cl)c(C(=O)Nc2ccc(S(=O)(=O)N(C)c3ccccc3)cc2)n1	i	.
CCCn1nc(NC(C)=O)c2cc3cccc(C)c3nc21	i	1.62
CCN(CC)C(=O)C1=C(C)Nc2nc3ccccc3n2C1c1cccc(OC)c1 (stereo not given)	-7.67*	-7.67
SMILES	KCNQ2 inh	KCNQ2 pot
O=C(N/N=C/c1cccs1)c1cnccn1	i	.
CN(C(=O)Nc1ccc(C(C)(C)C)cc1)C1CCCCC1	i	.
S=c1[nH]nc(-c2cc3c(s2)-c2ccccc2CC3)o1	i	16.2*
CCCN(CCC)CCN1C(=O)C2C(C(=O)Nc3cccc(SC)c3)C3C=CC2(O3)C1C(=O)NC1CCCCC1 (stereo not given)	i	.
CN(C)CCNC(=O)c1ccc(COc2ccc(Cl)cc2Cl)cc1	-7.64*	-7.64
COCCNC(=O)CSc1nc2scc(-c3ccccc3)c2c(=O)[nH]1	i	.
CN(C)S(=O)(=O)c1cccc(NC(=O)c2ccc(COc3ccccc3)cc2)c1	-5.84*	-5.84
CCN(c1ccccc1)S(=O)(=O)c1cc(C(=O)Nc2ccccc2Cl)ccc1F	-6.01*	-6.01
O=C(COc1ccc(Cc2ccccc2)cc1)c1ccc(F)cc1	i	6.69*
COc1cc2c(cc1OC)C(c1ccc(-c3cc(Cl)ccc3Cl)o1)=NCC2	i	.
CC(NC(=O)c1cccc(F)c1)C1CC2CCC1C2 (stereo not given)	i	.
CCc1ccc(OCC(=O)N2CCN(c3ccccn3)CC2)c(Br)c1	i	0.22
Cc1ccc2oc(C(=O)N(Cc3ccc(N(C)C)cc3)CC3CCCO3)c(C)c2c1 (stereo not given)	i	.
COC(=O)[C@@H](Cc1ccccc1)NC(=O)NCCc1ccc(OC)c(OC)c1	i	0.86
COc1cccc(-n2c(SCc3cc(=O)oc4cc(O)c(O)cc34)nc3ccccc3c2=O)c1	-6.11*	-6.11
O=C(c1cccn2c(=O)c3ccc(Cl)cc3nc12)N1CCN(Cc2ccc3c(c2)OCO3)CC1	-5.85*	-5.85
Cc1cc([N+](=O)[O-])ccc1NC(=O)CN1C2CCC1CC(NC(=O)NC13CC4CC(CC(C4)C1)C3)C2 (stereo not given)	i	1.44
CCOC(=O)C1=C(C)N=c2s/c(=C/c3ccccc3)c(=O)n2C1c1ccc(OC)c(OC)c1 (stereo not given)	i	.
Cc1ccc(C(=O)Nc2cccc(C(F)(F)F)c2)cc1NC(=O)c1csc(-c2ccncc2)n1	i	.
Cc1ccccc1OCc1nc2ccccc2[nH]1	-6.58*	-6.58
Clc1cccc(-c2nc(NCCCN3CCOCC3)c3ccccc3n2)c1	i	.
Cc1ccc(C(C)NC(=O)c2cccs2)cc1 (stereo not given)	i	1.82
COc1ccccc1CNC(=O)c1n[nH]c2ccccc12	i	0.13
O=C(Nc1ccc(-n2cnnn2)cc1)C1CCC1	i	.
CCOC(=O)/C=C/C(=O)Nc1ccc(S(=O)(=O)Nc2nccs2)cc1	i	.
SMILES	KCNQ2 inh	KCNQ2 pot
O=C(CSc1ncnc2c1oc1ccccc12)c1cccs1	i	0.98
CCOC(=O)c1ccccc1NC(=O)c1cn(-c2ccc(C)c(C)c2)c(=O)c2ccccc12	-6.42*	-6.42
COc1ccccc1NC(=S)NCCc1ccc(Cl)cc1	-6.25*	-6.25
COc1ccc(/C(C)=N/NC(=O)c2ccccc2OCc2ccccc2)c(OC)c1	i	.
COc1coc(C(O)CN)cc1=O (stereo not given)	i	0.73
Cc1nccn1CCCNC(=O)C1CCC(=O)N(Cc2ccccc2F)C1 (stereo not given)	i	.
O=C(CCC(=O)N1CCOc2ccc(Cl)cc21)NCCCN1CCN(Cc2ccccc2)CC1	i	0.7
CCN(CC)CCCNC(=O)c1ccc(N2CCCCC2)c(NS(=O)(=O)c2ccc(C)cc2)c1	i	.
Cc1ccc(Cl)cc1N1CCN(C(=O)C(C)n2ncn3cccc3c2=O)CC1 (stereo not given)	-5.76*	-5.76
COc1ccc(-c2cc(C(=O)N(C)Cc3ccccc3F)c3ccccc3n2)cc1OC	i	.
CCCN(CC(=O)Nc1ccccc1C)C(=O)c1ccc(N2CCCCC2)c([N+](=O)[O-])c1	i	.
CC(C)C[C@H]1CN=C(Nc2ccccc2)N1CCCC1CCCC1	i	.
COc1cccc(CN=C2Nc3ccccc3CS2)c1	i	.
O=C(NC(=S)N1CCc2ccccc21)c1ccccc1Br	i	13.9*
COc1ccccc1CC(=O)Nc1ccc2c(c1)C(=O)NC2=O	i	0.99
Cc1c(OC(C)C(=O)NCc2ccncc2)ccc2c3c(c(=O)oc12)CCCC3 (stereo not given)	i	1.18
C=CCC1CCC/C(=N\NS(=O)(=O)c2ccc(C)cc2)C1 (stereo not given)	i	.
Cc1ccccc1-n1nc2c(c1NC(=O)c1ccc(Br)o1)CSC2	-5.88*	-5.88
Nc1nc2c(Cl)ccc(Cl)c2s1	i	6.02*
